GLS inh: inhibitors of human glutaminase (GLS) | O94925 | GLS enzymatic activity, qHTS titration | Potency, µM (titrated, usually from 45.5 µM), without a hit: at the highest dose activity change, negative = inhibition, usual class: inhibitors | 0.21% of 410,000 active | AID 624170; further: potency means the concentration at half of the fitted maximal effect; on the % scale 0 is the no-effect control and ±100 the full control effect
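Two-point fluorescence kinetic (t0, 30 min RT) for hKGA; glutamate detected via glutamate oxidase–HRP–Amplex Red. Substrate: 1 mM L-glutamine solution; buffer 45 mM KH2PO4, pH 8.2.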
hERG WT inh: KCNH2 (human, wildtype) channel inhibition. Q12809. U2OS, BacMam KCNH2, thallium flux FluxOr; stronger effect = lower value. activity change, % at 1.84 µM. 0.37% of 340,000 active. AID 720551;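 active means maximum activity change below -70%; inconclusive means maximum activity change between -70% and -50%; inactive means maximum activity change above -50%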; further: on the % scale 0 is the no-effect control and ±100 the full control effect
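U2OS cells were transduced with wild-type KCNH2 virus (2.03 x 10^8 / mL) for 4 h at room temperature, then cultured overnight at 37 C. Thallium flux was read with FluxOr dye. Rate constants were normalized to DMSO controls.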
GLP1R ag: GLP-1 receptor (human) agonism. HEK293 GLP-1R CRE-luciferase, luminescence, 4-6 h; cells express a hypersensitive GLP-1R form. 0.007% of 380,000 active. Potency, µM (top dose mostly 45.6 µM), for the others: top-dose activation, hits mostly activators; further: potency means the concentration at half of the fitted maximal effect; % of control where 0% means no effect
GLP-1R inv ag: acts as inverse agonist at human GLP-1 receptor; P43220; HEK293 GLP-1R CRE-luciferase, luminescence, 24 h; GLP-1R form is constitutively active; Potency, µM (titrated, usually from 38.3 µM), for the others: top-dose activity change, negative = inhibition, hits mostly inhibitors; 1.6% of 410,000 active; AID 624417; further: potency means the concentration at half of the fitted maximal effect; on the % scale 0 is the no-effect control and ±100 the full control effect; nearly all actives have a fitted effect of over 55% in size
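Inverse agonism was detected as reduced cAMP-driven luciferase luminescence after 24 h compound treatment. The cells were HEK293 clones expressing constitutively active human GLP-1R with the reporter. Reporter-only and GPR119 cell lines served as counterscreen controls.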
KCNH2 3.1 inh: KCNH2 3.1 (human) potassium channel inhibition; 0.95% of 340,000 active; activity change, % (tested at about 1.8 µM); U2OS KCNH2 3.1, thallium flux FluxOr; stronger effect = lower value;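 active means maximum activity change below -70%; inconclusive means maximum activity change from -70% to -50%; inactive means maximum activity change above -50%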;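 further: thallium influx rate constant from kinetic fluorescence after stimulation buffer; on the % scale 0 is the no-effect control and ±100 the full control effect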
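Channel expression came from 3.1 mutant virus (1.77 x 10^8 /mL) applied to suspended U2OS cells for 4 h. Flux was tracked with FluxOr dye plus Red40 quencher, and kinetic rate constants normalized to controls.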
HEK293 tox: cytotoxicity counter-screen for GLP-1 receptor inverse agonists; HEK293 cAMP-luciferase reporter cells, luminescence, 24 h; Potency, µM (top dose mostly 38.3 µM), for inactives: top-dose activity change, negative = inhibition, most hits filed as inhibitors; 0.13% of 410,000 active;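 further: loss of luciferase light is scored as toxicity; potency means the concentration at half of the fitted maximal effect; on the % scale 0 is the no-effect control and ±100 the full control effect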
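Here, cytotoxicity is scored as loss of luminescence. The MLSMR collection was tested on cells seeded in medium containing 10% Nu serum, with a 24 hr compound exposure preceded by 12 hours of culture.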
Active calls of the source: *; u = inconclusive; x = no result given; [ ] = dose if it differs, or a comment. An excerpt weighted towards active compounds, which were near 2.8% of everything screened. Unless noted, the call rests on the fitted dose curve; in most records, active means well fitted curve in the direction sought with a large enough effect; inconclusive means small, poorly fitted or top-dose-only effect, or another doubt; inactive means no such curve, though single readings can be large; an effect the other way counts as inactive or inconclusive.

SMILES	GLS inh	hERG WT inh	GLP1R ag	GLP-1R inv ag	KCNH2 3.1 inh	HEK293 tox
CCCCn1c2c(c(=O)n(C)c1=O)C(c1ccc(OC)cc1)N1CCCCCC1=N2 (centres undefined)	3.3%	-5.4	13.5%	u	-75.1*	8.1%
Cc1nc(-c2ccc(C)c(S(=O)(=O)N3CCC(C(=O)Nc4ccc(Cl)cc4)CC3)c2)no1	-9.5%	x	x	10µM*	x	-19.8%
Cc1ccc(NC(=S)N(CCCN2CCCC2)Cc2cccn2Cc2ccc(Cl)cc2)cc1C	0.0%	4.2	11.2%	u	-29.6	-26.7%
COc1ccc(C(=O)Nc2nnc(S(=O)(=O)N3CCN(c4ccc(F)cc4)CC3)s2)cc1	-6.7%	x	x	4.9%	x	2.0%
OCCNCc1cc(Br)ccc1OCc1ccc(Cl)cc1	6.3%	4.1	-3.6%	u	u	-19.6%
CNCC(O)CN(c1ccccc1)c1ccccc1 (centres undefined)	17.9%	5.4	1.0%	6.31µM*	-81.3*	-1.6%
Cc1nc(Nc2nc3ccccc3o2)nc(C)c1C	0.3%	-10.3	-0.6%	u	-25.6	0.7%
CC(=O)N1N=C(c2ccccc2)CC1c1ccc(F)cc1 (centres undefined)	-1.7%	-9.3	3.1%	-28.0%	-17.1	2.9%
CCNC(=O)CC1C(=O)N(CC)C(=S)N1NC(=O)c1ccc(Cl)cc1 (centres undefined)	-6.1%	-6.1	-7.6%	13.5%	-5.9	7.7%
COc1ccc(Nc2cc3n(c(=O)n2)CCc2cc(OC)c(OC)cc2-3)cc1	-20.7%	0.9	u	119.6%	0.5	10.0%
C=C1CCN([C@@H](CC(C)C)C(=O)NCc2ccc(Cl)c(Cl)c2)S(=O)(=O)c2ccccc21	-10.4%	-16.0	-2.1%	11.2µM*	-13.7	3.2%
Cc1ccc(Cl)c(Cn2cnc3c(cnn3C(C)(C)C)c2=O)c1F	-4.9%	x	23.1%	x	x	x
CCOC(=O)C1(CCOc2ccccc2)CCN(Cc2cccc(OC)c2OC)CC1	1.1%	6.6	20.8%	10µM*	-36.6	-4.0%
CCOC(=O)C1CCCN(c2nc3c(S(=O)(=O)c4ccc(Br)cc4)nnn3c3ccsc23)C1 (centres undefined)	-5.1%	x	x	13.1%	x	-7.4%
CN1CCN(c2ccc(Cl)cc2NC(=O)c2cc(=O)[nH]c3ccccc23)CC1	8.4%	7.7	17.1%	u	-4.8	-30.2%
COC(=O)CCC(=O)OC1(C)C(=O)C=C2C=C(C3CC3)N(CCCCO)C=C2C1=O (centres undefined)	1.0%	-4.6	-0.2%	16.8%	16.8	-14.8%
O=C(CN1C(=O)COc2ccc(S(=O)(=O)N3CCOCC3)cc21)N1CCN(c2cccc(C(F)(F)F)c2)CC1	-10.9%	x	1.1%	-6.2%	x	1.1%
CCOC(=O)Cc1csc(N/N=C\c2cccc(Br)c2)n1	20µM*	-9.6	14.6%	u	3.5	-21.9%
Cc1noc(C)c1S(=O)(=O)N(C)C[C@H]1Oc2c(NC(=O)Nc3ccccc3)cccc2C(=O)N([C@H](C)CO)C[C@@H]1C	2.0%	-123.5*	6.6%	0.4%	9.6	-2.4%
Cc1ccc(NC(=O)CSc2nc(-c3cccs3)cc(C(F)(F)F)n2)cc1C	-10.2%	x	0.2%	-28.3%	x	-17.5%
COc1ccc(CN2CCN(CCc3ccccc3)C(CCO)C2)c(O)c1 (centres undefined)	18.3%	50.4	11.0%	11.2µM*	-16.0	0.2%
CCOc1ccc(C(=O)Nc2nc(-c3ccc(Br)cc3)ns2)cc1	6.3%	x	x	7.2%	x	2.2%
Cc1ccc(C(=O)N(Cc2nc3ccccc3c(=O)[nH]2)C2CCCC2)cc1	-6.3%	8.8	-10.5%	u	9.2	-22.4%
CCc1ccc(NC(=O)CN2C(=O)C3CCCN3c3ccc(S(=O)(=O)N(CC)CC)cc32)cc1 (centres undefined)	1.5%	x	x	-6.3%	x	4.3%
Cn1c(Oc2ccc(F)cc2)c(C=O)c2ccccc21	-6.5%	-22.4	5.2%	10µM*	-3.4	-12.4%
SMILES	GLS inh	hERG WT inh	GLP1R ag	GLP-1R inv ag	KCNH2 3.1 inh	HEK293 tox
O=C(Nc1ccc(Cl)cc1)c1nc[nH]c1C(=O)Nc1ccccc1F	-2.5%	-3.9	11.8%	0.0%	-0.2	1.6%
CCOC(=O)c1ccc(NC(=O)c2ccc(-c3cccc(Cl)c3C)o2)cc1	0.0%	x	x	u	x	-10.0%
C[C@H](CO)N1C[C@H](C)[C@@H](CN(C)Cc2ccc(Cl)c(Cl)c2)Oc2c(NS(=O)(=O)c3ccc(F)cc3)cccc2C1=O	2.2%	-25.3	-0.6%	11.2µM*	-6.4	u
Cc1c(NC2=CC(=O)CC(C)(C)C2)ccc([N+](=O)[O-])c1C	-2.6%	1.0	7.9%	6.6%	-104.1*	10.8%
Cc1ccccc1NS(=O)(=O)c1ccc(C(=O)NCC2(N3CCOCC3)CCCCC2)cc1	9.1%	7.2	14.2%	2.1%	-2.0	-15.3%
CC(C#N)(NC(=O)CN1CCN(S(=O)(=O)c2ccc(Br)cc2Cl)CC1)C1CC1 (centres undefined)	-0.3%	1.4	0.2%	-1.8%	0.1	0.7%
COC(=O)[C@]12CCCCC=C1N(CCc1ccc(OC)c(OC)c1)C(=O)[C@H](CC(=O)N1CCCCC1)C2	x	x	x	-21.7%	x	-26.5%
CCN1C(=O)C(CC(=O)Nc2ccc(Br)cc2)N(CCCc2ccccc2)C1=S (centres undefined)	6.6%	-1.1	-10.3%	2µM*	2.9	u
O=C(CN1CCOCC1)Nc1cccc(C(=O)Nc2cccc(C(F)(F)F)c2)c1	-13.9%	-7.0	-5.4%	-23.2%	1.0	u
CC(C)Cc1nc(SCC(=O)N2CCCCC2)c2c(=O)n(C)c(=O)n(C)c2n1	-5.9%	0.0	-0.3%	10µM*	-1.6	-25.3%
CCCn1c(=S)[nH]c2cc(C(=O)N3CCN(C(=O)OCC)CC3)ccc2c1=O	-14.7%	-0.3	12.6%	-3.2%	-1.8	-5.0%
CCOC(=O)N1CCC(N(CCN(C)C)C(=S)Nc2cc(Cl)ccc2C)CC1	18.1%	-9.7	11.5%	5.62µM*	-17.3	u
CCCCN(c1ccccc1)S(=O)(=O)N(C)C	-9.9%	-1.0	-0.3%	-11.3%[7.66 µM]	16.3	-5.5%[7.66 µM]
Cc1ccc(NC(=O)c2ccc(Cl)c(S(=O)(=O)N3CCCCCC3)c2)nc1	-9.6%	-7.2	13.9%	7.08µM*	8.8	-14.8%
COc1ccc(Br)cc1CNC(=O)Cn1c(=O)c2cccn2c2ccc(F)cc21	-3.4%	x	x	10.2%	x	11.5%
COc1ccc(-c2noc(-c3ccc(N4CCN(c5ccc(OC)cc5)CC4)c([N+](=O)[O-])c3)n2)cc1	4.7%	x	x	13.7%	x	-2.9%

Source: PubChem BioAssay
